About 83,000 compounds went through this panel and 20% of them were active in at least one assay; those are over-represented in the sample as a whole.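 Negative percent growth values reflect cell death: -40 means 40% of the cells present at the start died, and -100 means all died.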 The source made the active and inactive calls. How the source made its calls: active means growth percent below 10; inactive means the rest.

In one test the test system is HCT-116 colon. Put plainly: NCI-60 one-dose screen, 48 h (100 = growth as untreated, 0 = no growth, -100 = all killed). The settings on record: 10 µM unless noted.
For the compound `Oc1ccc(CSc2nnc(-c3ccccc3)n2-c2ccccc2)c2cccnc12`, the growth was 10.8% (inactive).
Still for that read-out and setting: the figure for `Cc1ccc(NC(=O)c2ccc(CN3CCN(C)CC3)c(C(F)(F)F)c2)cc1Oc1ccc(-c2[nH]nc3ncnc(N)c23)cc1` is 8.72% (active); for `CC(c1ccccc1)N1C(=O)/C(=C/c2csc(C#N)n2)SC1=S` (configuration not stated) it is 67.6% (inactive).
In the case of `O=C(COc1ccc(C2SCC(=O)N2c2ccc(F)cc2)cc1)c1ccccc1` (configuration not stated), the growth was 94.3% (inactive).
Still for that read-out and setting: the figure for `COc1ccc(-c2nnc(SCc3ccc(O)c4ncccc34)o2)cc1` is 23.1% (inactive).
The same measure, in the same setting: with `O=c1[nH]c(CNc2ccc(NCc3c(-c4ccccc4)no[n+]3[O-])cc2)nc2c1cnn2-c1ccccc1` the figure was 49.6% (inactive); with `COc1ccc(N)cc1C(=O)Nc1cccc(-c2cc(=O)c3c(OC)c(OC)c(OC)cc3o2)c1`, 65.5% (inactive); with `CCCC(=O)NC(c1cccnc1)c1cc(C(C)=O)c2cccnc2c1O` (configuration not stated), 25.5% (inactive).

Another test has as its system HCC-2998 colon. The test is described as above. The settings on record: 10 µM unless noted.
Take `ClC(Cl)c1nc(-c2cccs2)n2nc(-c3ccccc3)cc2n1`: the growth was -71.3% (active).
The same measure, in the same setting: the figure for `O=C(COc1ccc(C2SCC(=O)N2c2ccccc2)cc1)c1ccccc1` (configuration not stated) is 102% (inactive).
The same measure, in the same setting: with `c1ccc(-c2n(Cc3ccc4ccccc4c3)c3c4ccccc4c4ccccc4c3[n+]2Cc2ccc3ccccc3c2)cc1` the figure was -90.8% (active).
In the case of `O=C1[C@@H]2Cc3c([nH]c4ccccc34)[C@H](c3c(Cl)cccc3Cl)N2C(=O)CN1C1CCN(Cc2c(F)cccc2F)CC1`, the growth was 63.8% (inactive).
Same read-out and setting: the figure for `NCCN1CCN(c2nc(-c3ccccc3)nc3nc(-c4ccccc4)oc23)CC1` is -14.4% (active); for `C/C(=C(/C)C1CC1CCN(C(=O)c1ccccn1)S(=O)(=O)c1ccc(C)cc1)C1CCCCC1` (configuration not stated) it is 97.4% (inactive); for `Cc1nn(-c2ccccc2)cc1/C=N/Nc1nc(Nc2ccccc2)nc(Nc2ccc(S(N)(=O)=O)cc2)n1` it is -17.2% (active).
The same measure, in the same setting: the figure for `Brc1cccc(/C=N/Nc2nc(N/N=C/c3cccc(Br)c3)nc(N3CCOCC3)n2)c1` is 31.5% (inactive).
`COc1cc(/C=C2\SC(=O)NC2=O)ccc1OCC(=O)Nc1ccc(C(=O)/C=C/c2cc3ccccc3nc2Cl)cc1`: the growth was 103% (inactive).
With `O=c1oc2ccc(-c3ccc(F)cc3F)cc2c(=O)n1-c1ccc(F)c(F)c1`, the growth was 14.5% (inactive).
The same measure, in the same setting: with `CC[C@@](C)(NC(=O)C(C)(C)NC(=O)[C@@H](NC(=O)[C@@H]1CCCN1C(=O)C(C)(C)NC(=O)[C@H](CC(C)C)NC(=O)CNC(=O)C(C)(C)NC(=O)[C@@H](NC(=O)C(C)(C)NC(=O)[C@H](CCC(N)=O)NC(=O)[C@H](C)NC(=O)C(C)(C)NC(=O)[C@H](C)NC(=O)C(C)(C)NC(=O)[C@@H]1CCCN1C(=O)C(C)(C)NC(C)=O)C(C)C)C(C)C)C(=O)N[C@@H](CCC(N)=O)C(=O)N[C@@H](CCC(N)=O)C(=O)N[C@H](CO)Cc1ccccc1` the figure was 29.3% [4.25 µM] (inactive); with `O=C(/C=C/c1cn(-c2ccccc2)nc1-c1ccc(Cl)cc1)c1cc2ccccc2oc1=O`, 102% (inactive); with `CCN1C(=O)N(CC)C2SC(N/N=C/c3ccc(OC)cc3)=NC21` (configuration not stated), 13.5% (inactive).
On the same count and under the same terms, the figure for `O=C(O)c1ccc(-n2cc(CNc3ccc(F)cc3)c(-c3ccc(C(F)(F)F)cc3)n2)cc1` is 102% (inactive).
The same measure, in the same setting: the figure for `COc1cc(/C=C/C(=O)c2ccc(NC(=O)COc3cccc4cccnc34)cc2)cc(OC)c1OC` is 112% (inactive); for `COc1cc(CNC(=O)Cc2ccccc2[N+](=O)[O-])ccc1OCC(=O)NO` it is 108% (inactive); for `Oc1ccc(CSc2nnc(-c3cnccn3)o2)c2cccnc12` it is 13.2% (inactive).
Regarding `O=C(NCCCNc1cc(-c2cn(-c3ccccc3)nc2-c2cccc(O)c2)ccn1)Nc1ccc(F)cc1`, the growth was -60.3% (active).
On to `COc1ccc(-c2nn(-c3ccccc3)cc2/C=C/C(=O)c2ccc(NC(=O)CCCCCCC(=O)NO)cc2)cc1`, for which the growth is 108% (inactive).
Still for that read-out and setting: the figure for `O=C1[C@H]2Cc3c([nH]c4ccccc34)[C@@H](c3c(Cl)cccc3Cl)N2C(=O)CN1C1CCN(Cc2ccccc2)CC1` is 102% (inactive); for `COc1cccc(/C=C/C(=O)c2ccc(NC(=O)COc3cccc4cccnc34)cc2)c1` it is 99.3% (inactive).
Still for that read-out and setting: with `CCCC(=O)NC(c1cccnc1)c1cc(Cl)c2cccnc2c1O` (configuration not stated) the figure was 51.2% (inactive); with `C/C(=N/Nc1nc(N/N=C(/C)c2ccc([N+](=O)[O-])cc2)nc(N2CCOCC2)n1)c1ccc([N+](=O)[O-])cc1`, 96% (inactive); with `Oc1ccc(CSc2nnc(-c3cnccn3)n2-c2ccccc2)c2cccnc12`, 42.1% (inactive).
Same read-out and setting: the figure for `CCOC(=O)C1=C(C)Nc2nc3ccccc3n2C1c1ccccc1` (configuration not stated) is 114% (inactive); for `Oc1ccc(CSc2nnc(-c3ccc(Br)cc3)o2)c2cccnc12` it is 44.9% (inactive); for `CNC(=O)c1cc(N2CCc3cc(NC(=O)Nc4ccc(Cl)c(Cl)c4)ccc32)ccn1` it is 98% (inactive).
For `COc1cc2cc(Oc3ccc(NC(=O)Nc4cc(C(F)(F)F)cc(C(F)(F)F)c4)cc3)c(C)nc2cc1OCCN(C)C`, the growth is 103% (inactive).
On the same count and under the same terms, with `Cc1cc(O)c(=O)cc2c1C[C@H]1CC(C)(C)/C=C/C[C@]3(C)Oc4cc(=O)c(O)cc(C)c4C[C@H]3C[C@H](O)[C@@]1(C)O2` the figure was 30.8% (inactive).
The same measure, in the same setting: the figure for `COc1ccc(-c2nnc(SCc3ccc(O)c4ncccc34)n2-c2ccccc2)cc1` is 31.9% (inactive); for `O=C(CCCCCCN1CC(=O)N2[C@@H](c3ccc(Cl)c(F)c3)c3[nH]c4ccccc4c3C[C@H]2C1=O)NO` it is 99.2% (inactive); for `Oc1ccc(CSc2nnc(-c3ccccc3)n2-c2ccccc2)c2cccnc12` it is 26.9% (inactive).
Take `Cc1ccc(NC(=O)c2ccc(CN3CCN(C)CC3)c(C(F)(F)F)c2)cc1Oc1ccc(-c2[nH]nc3ncnc(N)c23)cc1`: the growth is 111% (inactive).
As to `CC(c1ccccc1)N1C(=O)/C(=C/c2csc(C#N)n2)SC1=S` (configuration not stated), the growth was 107% (inactive).
Turning to `O=C(COc1ccc(C2SCC(=O)N2c2ccc(F)cc2)cc1)c1ccccc1` (configuration not stated), the growth is 106% (inactive).
Same read-out and setting: with `COc1ccc(-c2nnc(SCc3ccc(O)c4ncccc34)o2)cc1` the figure was 45.2% (inactive).
For `O=c1[nH]c(CNc2ccc(NCc3c(-c4ccccc4)no[n+]3[O-])cc2)nc2c1cnn2-c1ccccc1`, the growth is 84.4% (inactive).
Same read-out and setting: the figure for `COc1ccc(N)cc1C(=O)Nc1cccc(-c2cc(=O)c3c(OC)c(OC)c(OC)cc3o2)c1` is 55.3% (inactive); for `CCCC(=O)NC(c1cccnc1)c1cc(C(C)=O)c2cccnc2c1O` (configuration not stated) it is 24.9% (inactive).
